High-throughput results from PubChem BioAssay.
Tau fluor cs: counter-screen for tau fibril formation inhibitors | tau K18 P301L Alexa594 fluorescence, heparin fibrillization | 280,000 tested, 0.93% active | Potency, µM (top dose mostly 57.7 µM); further: nearly all actives have a fitted effect of over 55% in size
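Human tau K18 P301L (15 uM unlabeled, 0.24 uM Alexa 594-labeled) in 100 mM sodium acetate pH 7 with 20 uM heparin, 6 hr at 37 C. ThT 30 uM added, 1 hr ambient; Alexa 594 FP and total fluorescence read at 555/632 nm.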
Tau fibril ThT: blocks human tau fibril formation measured by thioflavin T. P10636. recombinant tau K18 P301L (four-repeat tau fragment), heparin-induced fibrillization, ThT fluorescence. Potency, µM (top dose mostly 57.4 µM), hits mostly inhibitors. 270,000 tested, 2.1% active; further: nearly all actives have a fitted effect of over 55% in size
Target sequence (P10636 561-689 P618L limits assumed): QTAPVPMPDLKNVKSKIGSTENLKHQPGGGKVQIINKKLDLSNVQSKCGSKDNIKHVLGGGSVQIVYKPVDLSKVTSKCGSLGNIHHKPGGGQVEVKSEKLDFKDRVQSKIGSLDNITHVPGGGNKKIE
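K18 P301L tau (15 uM + 0.24 uM Alexa 594-tagged), heparin 20 uM, NaOAc pH 7, 6 h 37 C; ThT 30 uM, 1 h RT, ex 450/em 510 nm.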
Tau fibril FP: tau fibrillization inhibition (FP). K18 P301L tau heparin fibrillization, Alexa594 FP, 6 h. Potency, µM (top dose mostly 57.7 µM), most hits filed as inhibitors. 280,000 tested, 0.39% active. P10636; further: nearly all actives have a fitted effect of over 55% in size
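Human tau K18 […] P301L fragment, 15 uM unlabeled plus 0.24 uM Alexa 594-labeled tau (final), with compound and 20 uM heparin in 100 mM sodium acetate pH 7; 6 hr at 37 C, then Alexa 594 FP read.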
USP1 inh: inhibitors of human USP1/UAF1 deubiquitinase. O94782. recombinant USP1/UAF1, Ub-Rhodamine cleavage fluorescence. Potency, µM (doses to about 57.1 µM), most hits filed as inhibitors. 390,000 tested, 0.23% active. AID 743255; further: nearly all actives have a fitted effect of over 60% in size
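USP1/UAF1 complex at 1 nM was preincubated with compound for 15 min at room temperature, then Ub-Rho substrate (150nM final) was added. Fluorescence (480/540 nm) was read kinetically, 6 reads every 60 seconds.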
FBPA coupling cs: counter-screen for Giardia aldolase inhibitors: coupling enzyme system; AID 2472; activity change, negative = inhibition, % at 58.2 µM, hits read low; coupling enzyme system counterscreen, AmpLite Red fluorescence; 290,000 tested, 0.67% active; in the data active means activity change below about -30%
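Final compound at 57.5 uM, incubated 10 min at RT with coupling enzyme reagent (glyceraldehyde-3-phosphate), then 20 min with substrate and AmpLite Red detection. Fluorescence read at 525/598 nm; tests interference with the coupling assay, not aldolase inhibition.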
Hits are given with their value; 0 = inactive; ? = inconclusive; - = no result shown; [ ] = another dose, or the depositor's remark. Sampled rows, rich in hits. Any-hit rate of the full collection: about 2.3%. Unless noted, the call rests on the fitted dose curve; in most records, active means well fitted curve in the direction sought with a large enough effect; inconclusive means small, poorly fitted or top-dose-only effect, or another doubt; inactive means no such curve, though single readings can be large; an effect the other way counts as inactive or inconclusive.

SMILES	Tau fluor cs	Tau fibril ThT	Tau fibril FP	USP1 inh	FBPA coupling cs
O=C(CNc1ccc(Cl)c(C(F)(F)F)c1)N1CCN(S(=O)(=O)c2ccccc2)CC1	-	-	-	0	-
CCCC(Oc1ccc(Br)cc1)c1nc2c3cc(OC)c(OC)cc3nc(=S)n2[nH]1 (centres undefined)	16µM[quencher]	0	?	0	0
COc1cc(/C=N/N(C)C)cc(Br)c1O	0	0	0	0	0
C=CCn1c(C)cc(C(=O)COC(=O)c2ccc(N)c([N+](=O)[O-])c2)c1C	25µM[quencher]	?	0	0	0
Cc1[nH][nH]c(=O)c1C(c1ccc(-c2ccc(Cl)cc2Cl)o1)c1c(C)[nH][nH]c1=O	0	11µM	?	-	-58
CCOC(=O)C1CCCN(c2ccc(NC(=O)c3snc4c(=O)[nH]c(C)nc34)cc2)C1 (centres undefined)	?	?	0	0	0
CCOc1ccc(N2CC(C(=O)NC3CCCCCC3)CC2=O)cc1 (centres undefined)	-	-	-	0	0
CC(C)NC(=O)/C(C#N)=C\c1ccc(N(C)C)o1	0[2.34 µM]	0	0	?	0
O=C(O)c1cccc(NC2=C(N3CCOCC3)C(=O)c3ccccc3C2=O)c1	?	32µM	?	32µM	0
Cc1cccc2c1NC(=O)/C2=C\C(=O)c1cccs1	0	22.4µM	0	0	0
CCN(CC)c1ccc(N=Cc2ccccc2[N+](=O)[O-])cc1	?	14µM	?	?	0
Fc1ccccc1-c1ccc(/C=N/Nc2nc3ccccc3[nH]2)o1	14µM[quencher]	6.3µM	0	0	0
Cc1ccc(NCCC(=O)c2cccc([N+](=O)[O-])c2)c(C)c1	15.8µM[quencher]	?	?	0	0
COc1ccc(-c2csc(NC(=O)c3ccccc3NS(=O)(=O)c3ccc(F)c(F)c3)n2)cc1	?	22µM	?	0	0
CCCCNC(=O)Nc1cc(C(F)(F)F)c[nH]c1=O	0	0	0	0	-43
COc1ccc(C2(C(=O)c3ccccc3)C(=O)c3ccccc3C2=O)cc1	?	14.1µM	?	0	0
Cc1nc2c(-c3ccccc3)c(C)[nH]n2c(=O)c1Cc1ccc(Br)cc1	0	0	0	?	-
O=[N+]([O-])c1ccc(Nc2c3ccccc3nc3ccccc23)cc1	11.2µM[quencher]	10µM	?	0	0
Cc1ccc(-n2[nH]c(C)c(/C=N/Nc3ccc([N+](=O)[O-])cc3[N+](=O)[O-])c2=O)cc1	3.2µM[quencher]	1.6µM	10µM	0	0
CC(=O)Nc1ccc2nc(NC(=O)c3ccc([N+](=O)[O-])s3)sc2c1	?	1.12µM	0	-	0
CCCn1c(SC(C)C(=O)N2CCOCC2)nc2ccc(Br)cc2c1=O (centres undefined)	-	-	-	0	-
COc1ccc2c(c1)cc1c(=O)n(CC(=O)NCc3ccco3)nc(C)n12	0	0	0	0	-
COc1ccc(-c2nc(SCC(=O)Nc3ccc4c(c3)OCO4)c(-c3ccc(F)cc3)[nH]2)cc1OC	?	0	0	0	-
Nc1ccc(N=Nc2ccc(N)cc2)cc1	0	11µM	0	0	0
Cc1c(/C=N/NC(=O)c2ccc(O)cc2)c2ccccn2c1C(=O)c1ccc(F)cc1	16µM[quencher]	?	?	0	0
SMILES	Tau fluor cs	Tau fibril ThT	Tau fibril FP	USP1 inh	FBPA coupling cs
COc1cccc(C(=O)C(C#N)=C(SC)SC)c1	0	25µM	?	0	0
CCC(=O)NC(c1cccs1)c1cc([N+](=O)[O-])c2cccnc2c1O (centres undefined)	0	?	0	0	0
O=C1/C(=C/c2cccnc2)SC(=S)N1Nc1ccccc1	?	28µM	?	0	0
COc1cccc(C(=O)Nc2cccc(C(=O)OCc3cc(=O)n4c5c(sc4n3)CCCC5)c2)c1	0	0	0	0	-
C[C@H](CCC(=O)NCC(=O)O)C1CC[C@H]2C3CC[C@@H]4C[C@H](O)CC[C@]4(C)C3C[C@H](O)[C@]12C (some centres undefined)	0	0	0	-	-
CCOc1ccc(C=Nc2cccc3ncccc23)cc1	0	0	0	0	-42
Nc1c(C(=O)OCC2CCCO2)c2nc3ccccc3nc2n1-c1ccc2c(c1)OCCO2 (centres undefined)	0	?	0	0	-37
Cc1ccc(Nc2sc(C(=O)c3ccccc3)c(N)c2C(=O)Nc2ccc(Cl)cc2)cc1	?	?	0	0	-
O=C(Nc1ccc(Cl)c(Cl)c1)Nc1ccc(N2CCCC2)c(S(=O)(=O)Nc2ccccc2Cl)c1	4µM[quencher]	?	0	0	0
Cc1ccc(-n2c(=O)c3c4c(sc3n(Cc3cccc(Cl)c3)c2=O)CCC4)cc1C	0	0	0	0	-
O=C(OCc1nnc(-c2ccccc2)o1)c1cccc(S(=O)(=O)N2CCOCC2)c1	-	-	-	0	-
Cc1cn(C2OC(COC(=O)c3ccccc3)C(OC(=O)c3ccccc3)C2OC(=O)c2ccccc2)c(=O)[nH]c1=O (centres undefined)	0	0	0	0	0
Nc1ccc(N(CCO)CCO)cc1	?	11µM	16µM	8.9µM	-38
Cc1ccc(S(=O)(=O)c2ccccc2)cc1S	0	28.2µM	?	-	0
O=C(CNC(=O)c1ccc(F)cc1)OCc1cc(=O)n2nc(C3CCCCC3)sc2n1	0	?	0	0	-
CCOC(=O)c1sc2nc3c(SCC(=O)O)cc(C(=O)c4ccccc4O)cn3c(=O)c2c1C	0	?	0	0	0
CCCC1=NN(c2ccc([N+](=O)[O-])cc2)C(=O)/C1=C/N(C)C	0	?	0	0	0
COc1ccc(C(=O)N2c3nc(-c4ccco4)nn3C3(CCCCC3)[C@@H]3CCCC[C@@H]32)cc1OC	0	0	0	0	-
CS(=O)(=O)NCCNc1ccc(C(F)(F)F)cc1[N+](=O)[O-]	0	0	0	0	0
Cc1c(C#N)c(O)n(C)c(=O)c1N=Nc1ccc(S(N)(=O)=O)cc1	0	4µM	0	0	0
O=C(COc1ncnc2c1cnn2-c1ccccc1)Nc1ccc(S(=O)(=O)N2CCCCC2)cc1	?	0	18µM	0	0
C=CC(C1=CC(=O)C=CC1=O)c1ccccc1 (centres undefined)	?	?	0	-	0
Cc1cc(C(=O)CSc2nnnn2-c2ccc(O)cc2)c(C)n1Cc1ccc2c(c1)OCO2	7.9µM[quencher]	0	11µM	0	0
COc1ccccc1Sc1nc(-c2ccccn2)ncc1OC	0	0	0	0	0
O=S(=O)(/N=C(/Nc1cccc2ccccc12)c1ccccc1)c1cccs1	0	0	0	0	0
SMILES	Tau fluor cs	Tau fibril ThT	Tau fibril FP	USP1 inh	FBPA coupling cs
C=CCn1c(O)c(N=NC(=O)CNC(=O)/C=C/c2ccco2)c2ccccc21	0	20µM	0	0	0
CCc1ccc(NS(=O)(=O)c2ccc3[nH]cc(C(=O)NC4CCCC4)c(=O)c3c2)cc1	?	0	11µM	0	-
CCc1ccc(NC(=O)CCN2C(=O)c3cccnc3C2=O)cc1	0	0	0	0	0
Cc1c(C2=CCN(S(=O)(=O)c3ccc(Cl)cc3)CC2)c2ccccc2n1CC(=O)N1CCCC1	0	0	0	0	-
COc1ccc(O)c(/C=N/NC(=S)Nc2cccc(S(=O)(=O)N(C)C)c2)c1	?	?	?	0	0
COc1ccc(-c2[nH]c(-c3ccc(Cl)cc3)nc2SCC(=O)NCC2CCCO2)cc1 (centres undefined)	13µM[quencher]	?	0	?	-
O=c1[nH]c(Nc2ccccc2Cl)cc2ccccc12	-	-	-	14.1µM	-
CC(=O)Nc1ccc2cc3ccc(NC(C)=O)cc3nc2c1	?	7.9µM	0	0	-33
